FLuc modulator – counter-screen for miR-21 project: firefly luciferase inhibitors or activators; P08659; purified FLuc, Km substrates, luminescence inhibition; Potency, µM (doses to about 57.5 µM), without a hit: at the highest dose activity change, negative = inhibition, hits mostly inhibitors; 6.9% of 360,000 active;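 also: plate controls were vehicle for no effect and reference inhibitor for full effect; nearly all actives have a fitted effect of over 55% in size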
Target sequence (P08659 whole entry, looked up): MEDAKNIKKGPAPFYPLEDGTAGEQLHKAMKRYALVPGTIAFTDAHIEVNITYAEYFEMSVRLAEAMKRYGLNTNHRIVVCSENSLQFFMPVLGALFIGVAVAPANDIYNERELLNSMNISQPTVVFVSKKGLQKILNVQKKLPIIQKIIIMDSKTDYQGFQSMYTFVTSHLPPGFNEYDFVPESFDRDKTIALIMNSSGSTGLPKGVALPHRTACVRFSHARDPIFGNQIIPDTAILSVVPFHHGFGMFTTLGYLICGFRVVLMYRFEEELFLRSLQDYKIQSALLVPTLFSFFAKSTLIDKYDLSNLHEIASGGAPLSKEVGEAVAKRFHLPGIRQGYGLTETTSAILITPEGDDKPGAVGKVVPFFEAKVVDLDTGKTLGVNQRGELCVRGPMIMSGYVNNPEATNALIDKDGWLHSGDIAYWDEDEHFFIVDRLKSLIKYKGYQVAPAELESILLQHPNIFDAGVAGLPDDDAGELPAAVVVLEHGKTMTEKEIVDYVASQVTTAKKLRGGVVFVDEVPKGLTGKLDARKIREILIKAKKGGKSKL
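Purified P. pyralis luciferase, 10 nM final, with Km-level 10 uM D-luciferin and 10 uM ATP in 50 mM Tris acetate pH 7.5, 10 mM Mg acetate, 0.01% Tween-20, 0.05% BSA; 6-point qHTS titration about 60 µM downward; luminescence read.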
ELG1 repair inh – blocks ELG1-dependent DNA repair in HEK293T cells. Potency, µM (series often up to 46.1 µM), for the others: at the highest dose activity change, negative = inhibition, usual class: inhibitors. HEK293T ELG1-luciferase reporter, luminescence, 16 h; DNA damage induced by 5-fluorouridine. 2.3% of 330,000 active. AID 504467; also: % is scaled to controls: 0 for no effect and ±100 for the full control effect; nearly all actives have a fitted effect of over 55% in size
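Step one: seed 2,000 cells per well. Step two: pin-transfer compound or DMSO alongside 5-fluorouridine. Step three: incubate 16 hr, 37 °C, 5% CO2. Step four: add ONE-Glo, wait 30 min, read luminescence.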
Rab9 prom act – activators of Rab9 promoter | 2.8% of 320,000 active | Huh7 Rab9 promoter-luciferase reporter, luminescence, 24 h | Potency, µM (top dose mostly 9.22 µM), for the others: at the highest dose activation, negative = inhibition, usual class: activators; also: % of control where 0% means no effect; nearly all actives have a fitted effect of over 60% in size
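Steps: seed 1500 Huh7 Rab9-luc cells per well, rest 2 h at 37 °C; add compound in DMSO; incubate 24 h; add luciferase reagent, 10 min ambient; read luminescence.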
NPC1 prom act – activates the NPC1 promoter; Huh7 NPC1 promoter luciferase reporter, 24 h; Potency, µM (doses to about 9.22 µM), without a hit: at the top dose activation, hits mostly activators; 2.4% of 320,000 active; AID 485313; also: % of control where 0% means no effect; nearly all actives have a fitted effect of over 60% in size
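Huh7 cells stably carrying NPC1 promoter–luciferase, plated in Opti-MEM with 10% FBS for 2 h, were exposed to compound in DMSO for 24 h at 37 °C; luciferase reagent was added for 10 min and luminescence read.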
SMN2 splice enh – SMN2 splice variant enhancement; HEK293 SMN2-luciferase splicing reporter, luminescence, 30-36 h; Potency, µM (highest dose often 46.1 µM), for inactives: at the top dose activity change, positive = activation, actives largely listed as activators; 2.8% of 210,000 active; also: % of control where 0% means no effect; nearly all actives have a fitted effect of over 55% in size
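HEK293 cells carry an SMN2 minigene-luciferase reporter in which exon 7 inclusion puts luciferase in frame. Cells were seeded at 2000 cells/well, attached for 10-12 hours, then exposed to compounds for 30-36 hours at 37C before ONE-Glo luminescence.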
ELG1 genotoxic – induces genotoxicity in HEK293T cells with luciferase-tagged ELG1. HEK293T ELG1-luciferase reporter, luminescence, 16 h. Potency, µM (doses to about 46 µM), for inactives: top-dose activity change, positive = activation, usual class: activators. 1.3% of 330,000 active. AID 504466; also: % of control where 0% means no effect; nearly all actives have a fitted effect of over 60% in size
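16 hr compound incubation (37 °C, 5% CO2) of HEK293T cells carrying luciferase-tagged ELG1; luciferase then measured by ONE-Glo luminescence after 30 min at RT.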
Starred values were filed as active, the others as inactive; ? = inconclusive; . = no result given. Shown are actives, neighbours in structure and some others; about 9.2% of the full set was active somewhere. Calls follow the shape of the dose curve; as a rule, active = well fitted curve in the direction sought with a large enough effect; inconclusive = small, poorly fitted or top-dose-only effect, or another doubt; inactive = no such curve, though single readings can be large; an effect the other way counts as inactive or inconclusive. Potency is read from the fitted curve at half-maximal effect.

SMILES | FLuc modulator | ELG1 repair inh | Rab9 prom act | NPC1 prom act | SMN2 splice enh | ELG1 genotoxic
CCOC(=O)c1c(C)sc(-c2c(-c3ccc4c(c3)OCCO4)[nH]c3c2c(=O)[nH]c(=O)n3C)c1O | -1% | . | . | . | . | .
CS(=O)(=O)c1ccc(C(=O)Nc2nc(-c3ccco3)c(-c3ccco3)s2)cc1 | ? | 2% | -1% | -4% | . | 1%
N#C/C(=N\Nc1ccc(F)cc1)C(=N)N1CCCCC1 | 3µM* | ? | 0.63µM* | 0.56µM* | . | 1.6µM*
Cc1sc2ncnc(N/N=C/c3ccc(O)cc3)c2c1C | 19µM* | ? | -6% | -7% | 0% | 8%
O=C(Nc1ccc(N2CCCC2=O)cc1)c1cccc(F)c1 | 5.4µM* | ? | 3.2µM* | 1.6µM* | 7.1µM* | 2.9µM*
O=C(NNC(=O)c1cccs1)c1cccc(F)c1 | -7% | ? | 13% | -1% | . | 7%
Cn1c(-c2ccc(C=O)s2)nc2ccccc21 | ? | ? | 1% | -2% | 25% | 15µM*
CCc1nnc(NC(=O)c2ccc(S(=O)(=O)N(CC(C)C)CC(C)C)cc2)o1 | 0% | ? | -5% | -6% | -56% | -7%
Cc1cc(NCCOCCO)n2ncc(-c3ccc(Cl)cc3)c2n1 | 1.3µM* | ? | 0.89µM* | 1.3µM* | 10µM* | ?
COc1ccc(N2CCN(C(=O)c3ccc(-c4nc5ccccc5s4)o3)CC2)cc1 | 9.5µM* | -1% | 18% | 2% | . | 2%
COc1cc(C(=O)NCc2ccccc2)ccc1OC(F)F | -5% | 6% | -5% | 6% | . | -4%
O=C1Nc2ccccc2SC1c1ccccc1 (centres undefined) | -1% | 8% | -2% | 1% | . | 0%
NC(=O)c1ccccc1OCC(=O)Nc1ccc2c(c1)CCC2 | 15µM* | ? | ? | 22% | . | 6%
Cc1cc(C)cc(OCc2cc(=O)n3cc(C)sc3n2)c1 | 2% | . | . | . | -11% | .
CC(=O)N1CCC(=NNC(=O)c2cc3ccccc3cc2O)CC1 | ? | 1% | -1% | 5% | . | 5%
Cc1ccccc1Nc1c(-c2ccncc2)nc2ccc(Cl)cn12 | -4% | -7% | 12% | -7% | 10µM* | -9%
COc1ccc(-c2nn(CCC(=O)O)cc2CCC(=O)O)cc1 | -1% | -6% | 8% | -1% | -2% | 1%
Cc1ccc(N(C)C2=NC(=O)CS2)cc1Cl | -5% | 2% | 3% | 2% | . | 1%
Cc1ccc(Cl)cc1Nc1nc(-c2sc(NC(=O)c3ccco3)nc2C)cs1 | 0% | 8.2µM* | -15% | -13% | -77% | -3%
Cc1ccccc1Nc1nnc(SCC2CCCCO2)s1 (centres undefined) | 2.4µM* | ? | 2.8µM* | 0.71µM* | 11µM* | ?
CN(CC(=O)NC1CCN(Cc2ccccc2)CC1)S(=O)(=O)c1ccc(Br)s1 | 1% | ? | -13% | -3% | . | -16%
C=CCn1cccc(C(=O)Nc2cc(OC)c(OC)c(OC)c2)c1=O | -7% | -3% | -2% | -3% | 10% | 4%
Cc1ccc(OC(=O)c2ccc(S(=O)(=O)N(C)C)cc2)c(-n2nc3ccccc3n2)c1 | ? | ? | 1.4µM* | 4µM* | ? | ?
O=C(Nc1ccccc1)c1ccc(S(=O)(=O)N2CCOCC2)cc1 | -7% | 5% | 1% | 2% | -13% | 6%
Cc1ccoc1C(=O)N1CCCC(CCC(=O)N2CCN(c3ccccn3)CC2)C1 (centres undefined) | -1% | 21µM* | -10% | -7% | . | -8%
SMILES | FLuc modulator | ELG1 repair inh | Rab9 prom act | NPC1 prom act | SMN2 splice enh | ELG1 genotoxic
CC(=O)N1c2ccc(S(=O)(=O)NCCC(=O)Nc3ccc(F)cc3C)cc2CC1C (centres undefined) | 5% | 6% | -1% | -1% | . | 0%
COc1ccc(-c2ccn(-c3cccc(F)n3)n2)cc1 | 15µM* | ? | 2.2µM* | 3.2µM* | -55% | ?
CSc1ccccc1OC1CCN(Cc2ccccc2)CC1 | -3% | -1% | 12% | 2% | ? | -5%
COC(=O)c1cccc(NC(=O)c2ccc3c(c2)C(=O)N(CC2CCCO2)C3=O)c1 (centres undefined) | 24µM* | -21% | 0% | 3% | 13% | 0%
Cc1ccc(C(=O)NCC(=O)Nc2cc(C)ccn2)cc1 | 27µM* | ? | 11% | 5% | . | ?
CCc1ccc(-n2nc3cc(C)c(N)cc3n2)cc1 | 0.19µM* | ? | 0.13µM* | 0.32µM* | . | 0.41µM*
COCCNC(=O)C(=O)Nc1ccc(Br)cc1 | ? | ? | ? | ? | 11µM* | ?
CCn1c(C)cc(/C=C2\NC(=O)N(Cc3ccccc3)C2=O)c1C | -15% | ? | 3% | 8% | -5% | 0%
COCCCNC(=O)CNC(=O)c1nn(-c2ccc(OC)c(Cl)c2)c(=O)c2ccccc12 | -2% | -5% | 0% | -2% | . | 0%
Cc1cccc(C)c1C(=NCCCN(C)C)c1ccccc1 | 2% | -7% | -4% | -5% | 4% | -4%
COc1cccc(-c2nc(CS(=O)(=O)CC(=O)Nc3ccccc3C)c(C)o2)c1 | 1% | -8% | -4% | -2% | . | -5%
CCn1c(SCC(=O)Nc2cc(C)on2)nc2sc3c(c2c1=O)CCCC3 | -1% | 3% | 1% | 1% | 27% | 15%
c1ccc2[nH]c(-c3ccnc4ccccc34)nc2c1 | 24µM* | ? | 3.5µM* | ? | ? | ?
O=C(c1cc(COc2cccc(C(F)(F)F)c2)on1)N1C[C@H]2CC[C@H]1C2 | 15µM* | ? | 2.2µM* | 2.8µM* | . | ?
COc1ccc(-n2c(/C=C/c3cccc4ccccc34)nc3ccccc3c2=O)cc1OC | -3% | . | . | . | . | .
Cc1cc(C(=O)COC(=O)c2ccc[nH]c2=O)c(C)n1-c1ccccc1 | 1.7µM* | ? | 0.28µM* | 0.32µM* | 2.5µM* | 0.82µM*
Cc1cccc(N(Cc2ccccc2)C(=O)c2ccc(CS(C)(=O)=O)cc2)c1 | 2% | 0% | -1% | 1% | . | -1%
O=C(Nc1ccccc1N1CCOCC1)c1cc(-c2ccncc2)nc2ccccc12 | -3% | 15µM* | -6% | -3% | -6% | -12%
Cc1ccnc(NC(=O)c2cc3ccccc3o2)c1 | 0.27µM* | ? | ? | 1.3µM* | . | ?
